Measurements as given in PubChem BioAssay AID1209 (Sanford-Burnham Center for Chemical Genomics, 2008).
The whole screen tested about 190,000 compounds, of which about 810 (0.43%) were called active. This excerpt belongs to a sample that is enriched for actives. Unmarked numbers belong to inactive results. No stated cut-off is given here; in the data, active means inhibition above about 50%; inactive means the rest.

Target: Mannose-6-phosphate isomerase (Homo sapiens) (UniProt P34949)
Assay: MPI enzyme activity inhibition – biochemical, fluorescence intensity, coupled assay, primary screen (AID 1209);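 further: plate controls were DMSO vehicle for no effect and wells lacking substrate for full effect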
Conditions: purified PMI enzyme, at 20 µM, active compounds read high

Mannose-6-phosphate isomerase (Homo sapiens), sequence (P34949 whole entry, looked up): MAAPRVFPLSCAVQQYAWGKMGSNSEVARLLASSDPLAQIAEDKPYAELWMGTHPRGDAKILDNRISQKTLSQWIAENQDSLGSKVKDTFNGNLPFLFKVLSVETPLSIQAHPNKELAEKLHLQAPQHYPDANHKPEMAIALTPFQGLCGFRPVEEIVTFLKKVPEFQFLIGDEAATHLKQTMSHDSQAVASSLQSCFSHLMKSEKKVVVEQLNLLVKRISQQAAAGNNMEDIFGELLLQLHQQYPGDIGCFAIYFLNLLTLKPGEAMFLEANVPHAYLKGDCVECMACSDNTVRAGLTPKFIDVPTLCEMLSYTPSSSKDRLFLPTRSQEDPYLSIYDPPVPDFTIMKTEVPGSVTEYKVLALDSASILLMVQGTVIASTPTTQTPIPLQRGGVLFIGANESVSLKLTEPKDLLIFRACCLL

SMILES | inhibition
FC(F)(F)c1cccc(Cn2c3[n+](c4ccc(C(F)(F)F)cc42)CCCCC3)c1 | 1.3%
Cc1cccc(NC(=O)C(=O)NCCc2c[nH]c3ccccc23)c1C | 12.5%
S=C(Nc1cccnc1)Nc1cccc2cnccc12 | 47.5%
O=C(CN1C(=O)c2cccc3cccc(c23)C1=O)N1CCOCC1 | 24.7%
CN1c2ccccc2N(C)C1(C)c1ccccc1 | 26.1%
Cc1cccc(-n2ccnc2SCC(=O)N2CCCc3ccccc32)c1C | 5.4%
CC(C)CC(C(=O)NC1CCCC1)N(Cc1cccs1)C(=O)c1snc(C(N)=O)c1N (centres undefined) | 13%
Clc1ccc(CN2CCN(/N=C/c3cccnc3)CC2)cc1 | 85.6% (active)
CCn1c(SCC(=O)N/N=C/c2ccc(C)o2)nnc1-c1ccc(C)cc1 | 0.6%
Cc1ccc[n+](CC(=O)c2ccc(NC(=O)c3ccccc3)cc2)c1 | -10.6%
O=[N+]([O-])c1ccc(Sc2n[nH]c(-c3ccccc3)n2)nc1 | 16.5%
CC1CN(S(=O)(=O)c2cccs2)CC(C)O1 (centres undefined) | -2.4%
CCOC(=O)N1CCN(c2cc(N(C)CCO)c([N+](=O)[O-])c3nonc23)CC1 | 20.8%
CCOC(=O)c1cnc2ccc(C)cc2c1NCCO | -0.9%
COc1ccc(F)cc1C(=O)C1CCCN(Cc2ccc(Oc3ncccn3)cc2)C1 (centres undefined) | -3.3%
NS(=O)(=O)c1ccc(CNC(=S)NCc2ccc(Cl)cc2)cc1 | 6.3%
COc1cc(/C=C2\CC/C(=C\c3cc(OC)c(OC)c(OC)c3)C2=O)cc(OC)c1OC | 4.2%
COc1ccccc1N1C(=O)CC(Sc2nc(C)cc(C)n2)C1=O (centres undefined) | 0.4%
Cc1ccc(S(=O)(=O)ON=C2CCN(S(=O)(=O)c3ccccc3)CC2)cc1 | 8%
O=C(NCCN1CCOCC1)NC1(C(F)(F)F)Oc2ccccc2O1 | 8.2%
COc1cccc(CNc2ccc(S(N)(=O)=O)cc2)c1OC | 6.1%
COc1ccccc1NC(=O)Cn1cnc2c(oc3ccccc32)c1=O | 4.7%
COc1ccc(/C=C(\C#N)C(=O)OCCNC(=O)c2ccncc2)cc1 | 67.7% (active)
Oc1ccc(/C=N/NC(=S)Nc2cccnc2)cc1O | 43.5%
Cc1ccc(NC(=S)N(CCCN2CCOCC2)Cc2ccco2)cc1 | -2%

SMILES | inhibition
CC(=O)N1CCN(C(=S)c2ccc(-c3ccc(Cl)cc3)o2)CC1 | 63.9% (active)
COc1cc2c(cc1OC)CC(=O)N(C)CC2 | 3.4%
COc1ccc(NC(=O)CSc2nc3sc(C)c(C)c3c(=O)n2Cc2ccco2)cc1 | 7.7%
C=C(C)C1Cc2c(C)nn(-c3ccccn3)c2C1 (centres undefined) | -7.4%
CCc1ccc(S(=O)(=O)/N=C2/C=C(Sc3ncn[nH]3)C(=O)c3ccccc32)cc1 | 98.8% (active)
COc1ccc(N2C(=O)CCC(C(=O)NCCN3CCOCC3)C2c2ccc(OC)c(OC)c2)cc1 (centres undefined) | 17.2%
CCOc1ccc(C2=Nn3c(nnc3-c3ccco3)SC2)cc1 | 8.1%
Clc1ccc(/C=N/Nc2ccccn2)cc1 | -8.3%
Cc1ccc(NCc2ccc(O)c3ncccc23)cc1C | 55.8% (active)
O=C(N/N=C/c1coc2ccccc2c1=O)c1ccccc1Br | -7.2%
CCOC(=O)C1=C(C)Nc2ccccc2N=C1NC(=O)Cc1ccc(Br)cc1 | 18.8%
Brc1cccc(-c2nnc3sc(CN4CCC5(CC4)OCCO5)cn23)c1 | 101% (active)
COc1ccccc1N1CSC2=C(C#N)C(c3ccc(SC)cc3)CC(=O)N2C1 (centres undefined) | -29.2%
CC[C@H](C)[C@@H](NC(=O)O[C@@H]1C(=O)c2cc(OC)ccc2O[C@H]1c1ccc(OC)c(Br)c1)C(=O)OC | 11%
COc1cc(CNc2ccc(N3CCN(C(C)=O)CC3)cc2)ccc1OCc1ccccc1 | 20%
COc1ccccc1NC(=S)N(CCc1nc2cc(C)c(C)cc2[nH]1)Cc1cccnc1 | -2%
COc1ccc(C(=O)C2CCCN(C(=O)c3cccs3)C2)cc1F (centres undefined) | -2.9%
Cc1c(NC(=O)c2ccc(C(C)(C)C)cc2)cccc1[N+](=O)[O-] | 7.4%
N#Cc1c(NCCN)nc(NCc2ccccc2)c2c1CCN(Cc1ccccc1)C2 | 17.8%
Cc1cc(C)nc(NC(=O)c2csnn2)c1 | -0.9%
O=C(CN1CCCC1)Nc1cc(F)ccc1F | -1.6%
CCc1ccc(C(=O)COC(=O)c2nn(C)c(=O)c3ccccc23)cc1 | -3.7%
O=C(Cc1csc(NC(=O)c2ccc(F)cc2)n1)NO | 0.3%
COc1ccc(OC)c(Nc2nc(=O)c3cccnc3s2)c1 | 68.3% (active)
CN(CCC1CCOCC1)C(=O)CC1C(=O)NCCN1C/C=C/c1ccccc1 (centres undefined) | 5.6%

SMILES | inhibition
Cc1ccc(Nc2nnns2)cc1 | 57.4% (active)
O=c1cc(O)c2sc(Nc3cccc(C(F)(F)F)c3)nc2[nH]1 | 52.4% (active)
CCOC(=O)c1c(C)n(C)c2ccc(OCC(N)=O)cc12 | 16.5%
CCOC(=O)c1c(N)sn(-c2ccccc2)c1=S | 14.9%
O=C(Nc1ncccn1)c1ccc(C(F)(F)F)cc1 | 4%
O=C(CCc1ccccc1)Nc1cc(C(=O)O)cc(C(=O)O)c1 | -2%
COc1ccccc1CNc1ccc(N2CCCCC2)cc1 | 67.3% (active)
COc1cc(/C=c2\sc3nc(=O)c(-c4ccccc4)nn3c2=O)ccc1OCCC(C)C | -1.8%
Cc1ccc(NC(=O)COC(=O)c2ccc3c(c2)C(=O)N(CCc2ccccc2)C3=O)c(C)c1 | 4.6%
Cc1ccc(-c2ccc(/C=N/N=C3/NC(=O)C(CC(=O)O)S3)o2)c([N+](=O)[O-])c1 (centres undefined) | 30.5%
CCN(CC)C(=O)c1ccc(/C=C/c2c[nH]c3ccccc23)[n+](C)c1 | 8.9%
CCOC(=O)c1c(-c2ccc(C)cc2)csc1/N=C/N(C)C | 12.2%
Cc1ccc(OCc2nnc(NC(=O)c3ccco3)s2)cc1 | -5.1%
CN(C)CCCN(C(=O)c1cc2ccccc2oc1=O)c1nc2c(F)cccc2s1 | 7.5%
COc1ccc(-c2csc(Nc3ccc(C)cn3)n2)cc1OC | 7.7%
CCOC(=O)C1=C(C)Nc2ccccc2N=C1NC(=O)/C=C/c1ccc(OC)cc1OC | 19.3%
CCN(CC)S(=O)(=O)c1cccc(C(=O)N/N=C/c2ccc(O)c(O)c2O)c1 | 77.7% (active)
CCc1ccc2nc(NC(=O)Cn3cnc4ccccc4c3=O)sc2c1 | -4%
COc1ccc(NC(=O)CSc2nnc(Cn3cnc4ccccc43)o2)cc1 | 4.8%
CN(C)S(=O)(=O)c1cccc(C(=O)NCCc2ccccc2)c1 | 3.3%
COc1ccc(C(O)c2nccn2Cc2ccccc2)cc1OC (centres undefined) | 9.1%
CCOC(=O)c1cc(-c2ccccc2)sc1NC(=O)c1ccc(OC)c(OC)c1 | 42.1%
OCc1ccccc1N=c1ssnc1Cl | 78.3% (active)
Cc1nc2ccc(NC(=O)N(C(C)C)C(C)C)cc2s1 | 3%
O=C(CSc1nc2cc(S(=O)(=O)N3CCOCC3)ccc2o1)Nc1c(F)cccc1F | 31.9%

SMILES | inhibition
COc1ccc(N(CC(=O)N/N=C/c2ccc(-c3ccc([N+](=O)[O-])cc3)o2)S(=O)(=O)c2ccc(C)cc2)cc1 | -2.3%
O=c1c(-c2ccc(O)cc2)coc2cc(OC3OC(CO)C(O)C(O)C3O)ccc12 (centres undefined) | -7.2%
Cc1ccc(C)n1-c1cccc(S(=O)(=O)N2CCOCC2)c1 | -13.2%
CC(C)(C)c1cc(CCC(=O)NN)cc(C(C)(C)C)c1O | -6.6%
Cc1cc(C)c2[nH]c(=O)c(CN(CC3CCCO3)C(=S)Nc3ccccc3)cc2c1 (centres undefined) | 28.3%
CCOc1ccc(NC(=NCc2ccc3c(c2)OCO3)SC2CC(=O)N(c3ccccc3)C2=O)cc1 (centres undefined) | -4.2%
CC(=O)Nc1ccc(S(=O)(=O)Nc2ccc(F)c([N+](=O)[O-])c2)cc1 | -2.3%
O=C(COc1cccc2cccnc12)Nc1ccccc1 | -7.8%
COc1ccc(-n2c(CN3CCC(C)CC3)nc3ccc([N+](=O)[O-])cc3c2=O)c(OC)c1 | 2.1%
COc1cccc(NC(=O)C2CC(=O)N(C)C(=Nc3cccc(F)c3)S2)c1 (centres undefined) | 15.4%
Cc1ccc(S(=O)(=O)NCC(=O)N(c2ccccc2)C(C(=O)NCc2ccccc2)c2ccco2)cc1 (centres undefined) | 57.1% (active)
NC(CO)C(=O)NNCc1ccc(O)c(O)c1O (centres undefined) | 78% (active)
CCOC(=O)c1c(C)oc2c1c(C(c1cccnc1)N1CCCCC1)c(O)c1ccccc12 (centres undefined) | 28.2%
CCCSc1nnc2nc(C)cc(C)n12 | -2.6%
Cc1cc(=O)n(-c2ccc(C(=O)O)cc2)[nH]1 | -22.8%
CN(c1ccccc1)S(=O)(=O)c1cccc(C(=O)NNC(=O)c2ccccc2)c1 | 7.8%
CC(C)(C)NC(=O)NC(=O)COC(=O)Cc1coc2ccc3ccccc3c12 | 25.3%
Cc1cccc(N2C(=O)CC(Sc3ncn[nH]3)C2=O)c1 (centres undefined) | 34.7%
COCCOC(=O)C1=C(C)NC2(O)c3ccccc3C(=O)C12O (centres undefined) | 70.5% (active)
O=C(CSc1ccc2ccccc2c1)NCCc1ccc(O)c(O)c1 | 52.6% (active)
Cc1ccc(CNC(=O)Cc2csc(Nc3nc(=S)[nH]c4ccccc34)n2)cc1 | -1.8%
Oc1cccc(/C=N/N(Cc2ccccc2)c2ccccc2)c1 | 10%
c1csc(-c2nn3c(C4COc5ccccc5O4)nnc3s2)c1 (centres undefined) | 37.9%
CCOc1ccc(CCNC(=O)c2ccc(N3CCCC3=O)cc2)cc1OCC | 1.3%
